Screening results deposited in PubChem BioAssay by Broad Institute.
Shown are actives, neighbours in structure and some others; about 2.8% of the full set was active somewhere.
PglD DTNB: inhibitors of Campylobacter jejuni PglD acetyltransferase; AID 602405; inhibition, % at 12.5 µM; actives 0.098% (n = 360,000); purified PglD enzyme, DTNB colorimetric CoA detection; in the data active = inhibition above about 16%, passing the limit was not always enough
PvdQ inh: P. aeruginosa PvdQ acylase inhibition. purified PvdQ acylase, fluorescence plate reader. inhibition, % at 10 µM. actives 0.063% (n = 340,000); in the data active = inhibition above about 30%, passing the limit was not always enough
CDK5 inh: CDK5/p35 (human) kinase inhibition; Q00535+Q15078; Recombinant CDK5/p35, ADP-Glo luminescence, 60 min; inhibition, % at 10 µM; actives 0.01% (n = 330,000);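 active = highest replicate inhibition of at least 50% and at least 75% of replicates reaching 50%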
SIRT5 block: blocks human SIRT5 desuccinylation of peptide | Purified SirT5, succinyl-peptide AMC, trypsin-coupled fluorescence | actives 1.1% (n = 330,000) | Q9NXA8 | inhibition, % at 15 µM; in the data active = inhibition above about 15%
Target sequence (Q9NXA8 whole entry, looked up): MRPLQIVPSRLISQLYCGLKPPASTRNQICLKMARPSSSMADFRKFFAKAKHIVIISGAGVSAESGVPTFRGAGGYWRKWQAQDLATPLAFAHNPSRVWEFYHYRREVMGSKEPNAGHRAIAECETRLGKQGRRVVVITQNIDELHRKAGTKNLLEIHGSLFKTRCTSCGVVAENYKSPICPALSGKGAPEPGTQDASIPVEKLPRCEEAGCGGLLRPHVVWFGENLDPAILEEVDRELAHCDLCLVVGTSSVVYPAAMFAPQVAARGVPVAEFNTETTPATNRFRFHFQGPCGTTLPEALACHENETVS
dFosB activator: enhances mouse delta FosB homodimer DNA binding; P13346; purified delta FosB, TAMRA-CDK5 oligo fluorescence polarization; percent of positive-control signal above neutral wells; activation, % at 25 µM; actives 0.99% (n = 340,000);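 active = mean activation above about 17%, with every replicate also reaching it, limit read from the data, passing the limit was not always enough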
Target sequence (P13346 whole entry, looked up): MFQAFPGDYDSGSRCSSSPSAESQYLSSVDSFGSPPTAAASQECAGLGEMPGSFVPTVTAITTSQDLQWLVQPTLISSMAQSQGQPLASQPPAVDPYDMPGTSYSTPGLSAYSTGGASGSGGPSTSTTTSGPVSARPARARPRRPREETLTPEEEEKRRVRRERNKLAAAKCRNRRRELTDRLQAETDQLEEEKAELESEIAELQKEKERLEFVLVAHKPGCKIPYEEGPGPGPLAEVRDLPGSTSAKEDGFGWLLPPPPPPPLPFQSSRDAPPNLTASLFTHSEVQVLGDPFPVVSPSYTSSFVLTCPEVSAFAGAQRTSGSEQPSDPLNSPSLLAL
FGF22 binding-1: binders of recombinant human FGF22 by thermal shift. SYPRO orange fluorescence; percent of sucrose octasulfate shift, DMSO zero. actives 1.5% (n = 340,000). Q9HCT0. activity (Tm shift, normalised), % at 9.99 µM;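 active = mean Tm shift, scaled 0 neutral to 100 positive control, at about 1.3% or above, every replicate too, limit read from the data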
FGF22 binding-2: FGF22 (human) binding in thermal shift. shares compounds with FGF22 binding-1. recombinant FGF22 thermal shift, SYPRO orange fluorescence. thermal shift activity, °C (ΔTm) at 38 µM. actives 2% (n = 1,000). AID 720646;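 active = fitted rise in melting shift crosses a set limit at or below the top valid dose tested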
SYPRO no-protein: counter-screen for FGF22 binders: compound-only thermal shift, no protein; shares compounds with FGF22 binding-1; compound-only SYPRO orange thermal shift counter-screen; AC50, µM (titrated, usually from 38 µM); actives 2% (n = 1,000);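 active = rising signal whose fitted curve reaches the 0.54 level within the top valid dose, showing a melting point, actives reach about 13 µM in these data; inactive = the rest, including activity in the opposite direction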; also: value is where the raw curve crosses a fixed level and not half-maximal
Of the large screens only hits and unclear results are named; the others gave an inactive call (follow-up assays come after a bar, where shown).

COC(=O)CN1C(=S)N(c2ccc(F)cc2)C(=O)C1CC(=O)Nc1ccccc1 (configuration not stated)	FGF22 binding-1 1.6 | FGF22 binding-2 inactive | SYPRO no-protein inactive
CCCCCCCCCCCCCCCC[N+](C)(C)Cc1ccc(F)cc1	none (no result: PglD DTNB)
CN1CCN(C(=O)C[C@@H]2C[C@H]3c4cc(NC(=O)Cc5ccncc5)ccc4O[C@H]3[C@@H](CO)O2)CC1	none (no result: PvdQ inh, CDK5 inh, dFosB activator)
COc1ccc(S(=O)(=O)Nc2ccc3c(c2)C(=O)N([C@@H](C)CO)C[C@@H](C)[C@@H](CN(C)C)OCCCC[C@@H](C)O3)cc1	FGF22 binding-1 2.1 (no result: PvdQ inh, CDK5 inh, dFosB activator) | FGF22 binding-2 inactive | SYPRO no-protein inactive
O=C(C1CCOCC1)N1CC2(C1)[C@@H](c1ccccc1)[C@@H](CO)N2Cc1ccccc1F	FGF22 binding-1 1.5 (no result: PglD DTNB, PvdQ inh, CDK5 inh, dFosB activator) | FGF22 binding-2 inactive | SYPRO no-protein inactive
COc1ccc(-c2cn3cc(C)ccc3n2)cc1OC	none (no result: SIRT5 block, FGF22 binding-1)
COC(=O)C[C@H]1CC[C@@H]2[C@H](COc3ccc(NS(=O)(=O)c4ccccc4Cl)cc3C(=O)N2C)O1	none (no result: PvdQ inh, CDK5 inh, dFosB activator)
CC(=O)Nc1ccccc1-c1nnn(CC(=O)Nc2ccc3c(c2)OCCO3)n1	none
Cc1ccc(S(=O)(=O)NCCSc2nnnn2-c2ccccc2)cc1	FGF22 binding-1 35 | FGF22 binding-2 inactive | SYPRO no-protein inactive
O=C(COC(=O)CCc1ccccc1)NC1CCS(=O)(=O)C1 (configuration not stated)	none
COc1ccc(S(=O)(=O)Nc2ccc3c(c2)C(=O)N([C@@H](C)CO)C[C@@H](C)[C@H](CN(C)C(=O)Nc2ccc(C(F)(F)F)cc2)OCCCC[C@H](C)O3)cc1	none (no result: PvdQ inh, CDK5 inh, dFosB activator)
Nc1ccc(S(=O)(=O)c2ccccc2)nc1	none
COc1ccc(NC(=O)CN(C)C(=O)c2cn(-c3ccccc3)nc2-c2cccnc2)cc1	FGF22 binding-1 2.4 | FGF22 binding-2 inactive | SYPRO no-protein inactive
O=S(=O)(Nc1cccc(-n2cnnn2)c1)c1ccc(Cl)cc1	FGF22 binding-1 1.7 (no result: PglD DTNB) | FGF22 binding-2 inactive | SYPRO no-protein inactive
CC(=O)c1ccccc1NC(=O)COC(=O)/C=C/c1cccs1	none
O=C(N[C@@H]1CC[C@H](CCNS(=O)(=O)c2ccc(Cl)cc2)O[C@H]1CO)c1cnccn1	none (no result: PvdQ inh, CDK5 inh, dFosB activator)
CNC[C@H]1OCCCC[C@@H](C)Oc2ccc(NC(=O)Nc3ccc(C(F)(F)F)cc3)cc2C(=O)N([C@H](C)CO)C[C@@H]1C	FGF22 binding-1 7.0 (no result: PvdQ inh, CDK5 inh, dFosB activator) | FGF22 binding-2 inactive | SYPRO no-protein inactive
C/C=C/c1ccc2c(c1)O[C@@H](CN(C)C(=O)Nc1cc(F)ccc1F)[C@@H](C)CN([C@H](C)CO)S2(=O)=O	FGF22 binding-1 1.3 (no result: PvdQ inh, CDK5 inh, dFosB activator) | FGF22 binding-2 inactive | SYPRO no-protein inactive
CN1C(=O)c2cc(NC(=O)C3CC3)ccc2OC[C@H]2O[C@H](CC(=O)NCC3CCCCC3)CC[C@H]21	none (no result: PvdQ inh, CDK5 inh, dFosB activator)
O=C(N[C@@H]1C=C[C@@H](CC(=O)N2CCCCC2)O[C@@H]1CO)c1cccc(F)c1	FGF22 binding-1 1.8 (no result: PvdQ inh, CDK5 inh, dFosB activator) | FGF22 binding-2 inactive | SYPRO no-protein inactive
CCCN(C)C[C@@H]1OCCCC[C@@H](C)Oc2ccc(NC(=O)NC(C)C)cc2C(=O)N([C@@H](C)CO)C[C@@H]1C	FGF22 binding-1 1.4 (no result: PvdQ inh, CDK5 inh, dFosB activator) | FGF22 binding-2 inactive | SYPRO no-protein inactive
N#CC(C#N)=C1NC(N)=C(C#N)C(c2ccccc2)=C1C#N	FGF22 binding-1 2.1 (no result: PglD DTNB) | FGF22 binding-2 inactive | SYPRO no-protein inactive
N#Cc1ccc(-c2ccc([C@H]3[C@@H](CO)N4C(=O)CNC[C@H]34)cc2)cc1	none (no result: PglD DTNB, PvdQ inh, CDK5 inh, dFosB activator)
CCOc1ccc(NC(=O)CC2C(=O)N(c3ccc(OC)cc3)C(=S)N2Cc2ccccn2)cc1 (configuration not stated)	FGF22 binding-1 2.0 | FGF22 binding-2 inactive | SYPRO no-protein inactive
O=C(N/N=C/c1ccc(-c2cccc([N+](=O)[O-])c2)o1)c1ccc([N+](=O)[O-])cc1	FGF22 binding-1 1.6 (no result: PglD DTNB) | FGF22 binding-2 inactive | SYPRO no-protein inactive
CCOc1ccc(C(=O)Nc2ccc(C(F)(F)F)n(C)c2=O)cc1	none
O=S(=O)(NCc1ccc2c(c1)OCO2)c1ccc(F)c(F)c1	none
CC=Cc1ccc2n(c1=O)C[C@@H]1[C@@H](CO)[C@H](C(=O)NCCc3ccncc3)[C@H]2N1CCc1ccccc1 (mixture of isomers)	none (no result: PglD DTNB, PvdQ inh, CDK5 inh, dFosB activator, FGF22 binding-1)
CCOc1c(Cl)cc(CNCC(C)C)cc1OC	none (no result: PglD DTNB, SIRT5 block, FGF22 binding-1)
COCC(=O)Nc1ccc2c(c1)C(=O)N(C)[C@@H]1CC[C@H](CC(=O)NCCCN(C)C)O[C@@H]1CO2	none (no result: PvdQ inh, CDK5 inh, dFosB activator)
COc1ccc(CN2C[C@@H](O)COC[C@@H]3O[C@@H](CC(=O)N4CCc5ccccc5C4)CC[C@H]32)cc1	none (no result: PvdQ inh, CDK5 inh, dFosB activator)
CCCCN(C(=O)CSc1nn(-c2ccc(F)cc2)c(=S)s1)c1c(N)n(CCCC)c(=O)[nH]c1=O	none (no result: PglD DTNB)
C[C@@H]1CN([C@@H](C)CO)C(=O)c2cc(-c3cccnc3)cnc2O[C@@H]1CN(C)C(=O)C1CCOCC1	none (no result: PvdQ inh, CDK5 inh, dFosB activator)
COc1cccc(NC(=O)N(C)C[C@H]2Oc3cc(-c4ccccc4F)ccc3S(=O)(=O)N([C@H](C)CO)C[C@@H]2C)c1	FGF22 binding-1 1.4 (no result: PvdQ inh, CDK5 inh, dFosB activator) | FGF22 binding-2 inactive | SYPRO no-protein inactive
CCCNC(=O)COCc1cc(-c2ccc3c(c2)OCO3)on1	FGF22 binding-1 29 | FGF22 binding-2 inactive | SYPRO no-protein inactive
CCN(CC)c1ccc2cc(S(=O)(=O)c3ccc(Cl)cc3)c(=O)oc2c1	FGF22 binding-1 24 (no result: SIRT5 block) | FGF22 binding-2 inactive | SYPRO no-protein inactive
OC[C@@H]1[C@@H](c2ccc(-c3cccnc3)cc2)[C@H]2CN(Cc3ccccn3)CCCCN12	FGF22 binding-1 1.3 (no result: PvdQ inh, CDK5 inh, SIRT5 block, dFosB activator) | FGF22 binding-2 inactive | SYPRO no-protein inactive
CCCNC(=O)[C@H]1[C@H](CO)[C@H]2Cn3c(ccc(-c4ccccc4F)c3=O)[C@H]2N1C	none (no result: PglD DTNB, PvdQ inh, CDK5 inh, dFosB activator, FGF22 binding-1)
